EphB4 antag = EphB4-ephrin-B2 interaction antagonism; EphB4 LBD / TNYL-RAW-Alexa532 peptide, fluorescence polarization; AID 720; hit rate 0.15% among 97,000; inhibition, % at 7 µM;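 active = inhibition above the screen-wide mean inhibition plus 3 SD, cut at about 15% in these data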;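 also: 0% = DMSO wells and 100% = excess unlabeled TNYL-RAW peptide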
hDAT+cocaine = changed human dopamine transporter uptake under cocaine IC80. B-score at 10 µM. LLC-PK1 hDAT cells, [14C]-dopamine uptake with cocaine IC80; actives deviate in either direction. Q01959. hit rate 1.3% among 110,000;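 active = Z score or B-score, a plate-position-corrected score, falls beyond the plate's 99.7% confidence bounds, in either direction; inactive = both scores lie inside the 99.7% bounds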;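 also: scored against the spread of the other compound wells on the same plate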
D1 allo mod = allosteric modulators of human D1 dopamine receptor | HEK293 D1, CRE-luciferase, dopamine EC30 potentiation; actives deviate in either direction | B-score at 10 µM | hit rate 5.9% among 58,000 | AID 641;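 active = luminescence count or its row- and column-corrected plate score outside the 99.7% band of the plate's sample wells, on either side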
Target sequence (P21728 whole entry, looked up): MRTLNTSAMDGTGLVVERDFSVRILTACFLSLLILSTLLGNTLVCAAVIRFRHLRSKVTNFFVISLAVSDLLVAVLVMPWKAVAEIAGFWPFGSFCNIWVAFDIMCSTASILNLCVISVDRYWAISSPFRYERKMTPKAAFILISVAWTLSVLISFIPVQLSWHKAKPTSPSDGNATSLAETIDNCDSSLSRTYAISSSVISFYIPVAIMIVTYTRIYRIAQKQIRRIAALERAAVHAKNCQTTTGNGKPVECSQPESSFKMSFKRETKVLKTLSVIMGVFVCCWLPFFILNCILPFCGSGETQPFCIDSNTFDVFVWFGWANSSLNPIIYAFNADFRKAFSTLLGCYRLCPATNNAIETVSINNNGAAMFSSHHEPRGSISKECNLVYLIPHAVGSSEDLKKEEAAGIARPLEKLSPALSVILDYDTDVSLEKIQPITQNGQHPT
* = called active by the depositor; / = not tested or not shown. The entries come from a sample that favours hits as a whole.

SMILES | EphB4 antag | hDAT+cocaine | D1 allo mod
N#Cc1cccc(C(c2nnnn2Cc2ccccc2)N2CCCC2)c1 (stereo unspecified) | -13 | 0.047 | -0.75
CCOc1ccc(-c2nnn(CC(=O)Nc3cccc(OC)c3)n2)cc1OCC | 1 | 1.4 | 13*
CCOC(=O)c1c(NC(=O)CSc2n[nH]c(-c3ccco3)n2)sc(C)c1C | -2 | -1.6 | 6.9*
COc1ccc(/C=N/n2cc(-c3ccccc3)nc2N)cc1 | / | 1.2 | 0.41
Cc1ccc(C)n1C1CCS(=O)(=O)C1 (stereo unspecified) | -5 | -0.28 | -4.6*
O=C([C@@H]1CC=C[C@@H]2CCN(C3CC3)C(=O)[C@@H]21)N1CCN(c2ccccc2)CC1 | / | 1.2 | /
COc1ccc(-c2[nH]c(-c3ccc(C(=O)O)cc3)nc2-c2ccccc2)cc1 | 1 | -2.4* | /
COC(=O)c1cn(CC(=O)N2CCCCCC2)c2ccccc12 | -3 | 0.039 | /
CCOc1ccc(N=c2scc(-c3ccccc3)n2CCO)cc1 | 1 | 0.75 | /
COc1cccc(NC(=O)c2ccc3c(c2)N(CC(=O)N2CCCCC2)C(=O)C(C)(C)O3)c1 | 2 | 3.1* | -0.024
CCc1ccc(S(=O)(=O)NC(CC(=O)O)c2ccccc2)cc1 (stereo unspecified) | -1 | -0.7 | -6.5*
C=C(C)COc1ccc(-c2[nH]ncc2Oc2cccc(OC)c2)c(O)c1 | 1 | -2 | -0.43
Nc1nc(-c2ccccc2)cc(C(F)(F)F)n1 | 0 | 0.083 | 27*
Cc1ccc(-c2nnc3sc(-c4ccncc4)nn23)cc1 | 1 | -0.056 | 2.5
CC(=O)C[C@H]1c2ccccc2S(=O)(=O)N1c1ccccc1 | / | -1.3 | /
COc1cccc(OC)c1C(=O)N1CCN(Cc2ccccc2C)CC1 | 3 | -0.5 | -0.73
CCCCCc1cc(=O)oc2c(C(CCN3CCCCC3)c3cc(OC)c(OC)c(OC)c3)c(OC)cc(OC)c12 (stereo unspecified) | / | -1.4 | /
OC(CSc1c(Cl)cccc1Cl)CN1CCN(c2ccc(F)cc2)CC1 (stereo unspecified) | -1 | 0.89 | /
COC(=O)C1=C(C)Nc2nc(-c3ccccc3)nn2C1c1ccc(C)o1 (stereo unspecified) | -1 | 0.67 | -7.3*
COC(=O)n1c(=O)oc2cc(S(=O)(=O)N3CCCCC3)ccc21 | 6 | -0.46 | -6.8*
N#Cc1cc(N)ccc1Sc1ccc(Cl)cc1 | 1 | 0.9 | /
COc1ccc(CCNC(=O)Cc2cc(OCc3ccccc3)c(OC)cc2[N+](=O)[O-])cc1OC | -5 | 1.2 | /
CCCCCCCCN1[C@@H](CC(=O)O)c2ccc(C(F)(F)F)cc2S1(=O)=O | / | 0.55 | /
Cc1[nH]c2ccccc2c1C(=O)CSc1nc2ccccc2c(=O)n1CCCN1CCOCC1 | 0 | 0.96 | /
COc1cccc(-n2c(SCC#N)nnc2-c2cnccn2)c1 | -2 | -0.17 | 0.0051
SMILES | EphB4 antag | hDAT+cocaine | D1 allo mod
COc1cc(C2CC(=O)Nc3ccccc3S2)cc(OC)c1OC (stereo unspecified) | / | -1.4 | -1.8
COc1ccc(OC)c(C(=O)CSc2nc3c(c(=O)n(C)c(=O)n3C)n2C(C)C)c1 | -5 | -0.48 | 6.1*
COCOc1cc(O)c(C(=O)/C=C/c2ccccc2)c(OCOC)c1 | / | -0.94 | /
Cc1cc(/C=c2/sc3nc4ccccc4n3c2=O)c(C)n1-c1ccccn1 | 2 | -0.062 | -6.8*
CCn1nnnc1SCC(=O)NC1CCCC1 | 3 | 1.2 | /
CCOC(=O)N1CCC(NC(=O)CSCc2cnn(-c3ccccc3)c2-n2cccc2)CC1 | -6 | 3.2* | -0.9
Cc1ccc2c(c1)cc(CN(Cc1cccnc1)C(=O)NCc1ccccc1)c1nnnn12 | 1 | 0.5 | /
O=C(Nc1ccc(F)cc1)N1CCN(c2ccc3nnc(-c4ccc(F)cc4)n3n2)CC1 | -2 | 0.056 | /
CC(C)NC(=O)COc1ncnc2sccc12 | 5 | -1.5 | /
N#Cc1ccc(C(c2nnnn2Cc2ccccc2)N2CCCC2)cc1 (stereo unspecified) | 1 | -9.3* | /
O=C(Nc1ccc2nc(SCc3ccc(Cl)cc3)sc2c1)c1ccccc1C(=O)N1CCOCC1 | -2 | -7.1* | /
O=C(CN1CCOCC1)N1CCN(c2ccc3ccccc3n2)CC1 | / | -0.0057 | /
Cc1nnc(NC(=O)C2CCCO2)s1 (stereo unspecified) | / | 0.31 | /
CCc1ccc(NC(=O)CC2C(=O)N(c3cccc(C)c3)C(=O)N2C2CC2)cc1 (stereo unspecified) | / | -0.58 | /
CCSc1nnnn1-c1ccccc1 | 3 | -0.99 | /
Cc1ccc(CSCCNC(=O)CSCc2ccc([N+](=O)[O-])cc2)cc1 | -1 | 1.1 | /
Cc1noc(C)c1CSc1nc2sc3c(c2c(=O)n1C)CCCC3 | 4 | 0.85 | /
CCN(CC)C(=O)c1[nH]cnc1C(=O)Nc1ccc(OC)cc1 | / | 3.1* | /

Assay outcomes deposited in PubChem BioAssay by several laboratories.
